Laboratory results from PubChem BioAssay (NCATS).
A number with no mark means an inactive call. Inconclusive results are not listed. Where a call stands in place of a potency, no number is given. Calls of active or inactive are those of the source. Unless noted, calls follow the shape of the dose curve; as a rule, active = well fitted curve in the direction sought with a large enough effect; inconclusive = small, poorly fitted or top-dose-only effect, or another doubt; inactive = no such curve, though single readings can be large; an effect the other way counts as inactive or inconclusive.

Key:
[1] = molecular target: Lysosomal acid glucosylceramidase (Homo sapiens) (UniProt P04062); experiment: Glucocerebrosidase-p2 (AID 348; in the data active = potency below about 10 µM; also: potency is read from the fitted curve at half-maximal effect); settings: purified GBA, blue fluorogenic substrate, 40 min
Procedure, shortened: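 Compounds titrated from 0.6 nM upwards against 0.2 nM enzyme in pH 5.9 citric acid/KH2PO4, taurocholate, tween-20; blue fluorogenic substrate 80 uM, 40 min room temperature, stopped and read Ex 365/Em 440 for AC50.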

[2] = AP1 Signaling Pathway (AID 357; active = well fitted curve in either direction with a large enough effect, not every such curve was filed as active); settings: ME-180 AP-1-bla reporter, EGF-induced, beta-lactamase ratio, 5 h; at 7.69 µM (top of the series) unless noted
Procedure, shortened: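 AP-1-bla ME-180 cells with beta-lactamase reporter under AP-1 response element, stimulated with EC50 EGF; compounds titrated, 5 hours at 37 degrees Celsius. CCF4 read at 460/530 nm ratio; positive and negative modulators judged by AC50.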

[3] = molecular target: Cytochrome P450 1A2 (Homo sapiens) (UniProt P05177); experiment: p450-cyp1a2 (AID 410; calls by dose curve; also: potency is read from the fitted curve at half-maximal effect); settings: recombinant CYP1A2, luciferin-ME demethylation, luminescence; series mostly up to 57 µM
Procedure, shortened: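 Human CYP1A2 (20nM) demethylated Luciferin-ME at its Km (100uM) in 100mM KPO4. After 10 min compound preincubation, NADPH regeneration ran the reaction 60 min at room temperature. Luciferin was read by luminescence, normalized to 57 uM furafylline.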

[4] = Stat Signaling Pathway (AID 446; active = well fitted curve in either direction with a large enough effect, not every such curve was filed as active;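 also: ME-180 cervical cancer cells given 40 pM IL-6 alongside compound; SIE-controlled beta-lactamase reporter measured as 460/530 nm FRET emission ratio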); settings: ME-180 (cervical carcinoma) SIE beta-lactamase reporter, IL-6 stimulated, 5 h; series mostly up to 7.69 µM
Procedure, shortened: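 IL-6/STAT signaling read in ME-180 cells via an SIE beta-lactamase reporter. Stimulus was 40 pM IL-6 (its AC50) for 5 hrs, so both activation and inhibition register.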

[5] = molecular target: Glucocorticoid receptor (Homo sapiens) (UniProt P04150); experiment: GR-GFP Redistribution (AID 450;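 active = compounds whose dose series gives a full or clear partial fitted curve of increased nuclear translocation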; also: potency is read from the fitted curve at half-maximal effect); settings: U2OS GR-GFP nuclear translocation, laser cytometry, 2 h
[6] = molecular target: Glucocorticoid receptor (Homo sapiens) (UniProt P04150); experiment: GR-EFC Redistribution (AID 451; calls by dose curve; also: potency is read from the fitted curve at half-maximal effect); settings: CHO-K1 GR-EFC translocation, beta-gal luminescence, 2 h
Procedure, shortened: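 CHO-K1 cells expressing nuclear EA and GR-ED fragments of b-gal; compounds titrated up to 46 uM final, 2 h at 37 C. GR nuclear translocation read as complemented b-gal luminescence after 1 h RT detection.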

[7] = molecular target: 3',5'-cyclic-AMP phosphodiesterase 4B (Homo sapiens) (UniProt Q07343); experiment: qHTS Assay for Inhibitors of PDE-IV (AID 607; active = well fitted activation curve with a large enough effect in the main read-out, with a control signal flat, not every such curve was filed as active); settings: HEK293 ACTOne CNG channel cells, membrane potential fluorescence; series mostly up to 22.9 µM
Procedure, shortened: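 Live HEK293 cells with a modified cyclic nucleotide-gated (CNG) channel report intracellular cAMP via membrane-potential dye fluorescence (ex 535/em 590 nm). Endogenous PDE-IV was targeted. Compounds were tested at up to 22.9 uM final; RO 20-1724 100 uM served as control.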

[8] = molecular target: Dual specificity protein kinase CLK4 (Homo sapiens) (UniProt Q9HAZ1); experiment: qHTS Assay for Inhibitors of CDC-like Kinase 4 (Kinase-Glo Assay) (AID 1770); settings: recombinant Clk4, Kinase-Glo ATP depletion luminescence; series mostly up to 66.7 µM; also: nearly all actives have a fitted effect of over 65% in size
Procedure, shortened: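 25 nM Clk4 with 100 uM RS repeat peptide and 1 uM ATP (final) in Tris pH7.5, 10 mM MgCl2, 4.5 h at room temperature. Remaining ATP measured by Kinase-Glo luciferase luminescence.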

[9] = molecular target: Dual specificity protein kinase CLK4 (Homo sapiens) (UniProt Q9HAZ1); experiment: qHTS Assay for Inhibitors of CDC-like Kinase 4 (ADP-Glo Assay) (AID 1771); settings: recombinant CLK4, ADP-Glo luminescence; series mostly up to 80 µM; also: nearly all actives have a fitted effect of over 70% in size
Procedure, shortened: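 Clk4 (25 nM) was incubated 1 hr at room temperature with 100 uM RS repeat peptide and 1 uM ATP in buffer with 2 mM MgCl2, 0.5 mM EGTA, 2.5 mM DTT. ADP formed was quantified by ADP-Glo luminescence.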

[10] = molecular target: Dual specificity protein kinase CLK4 (Homo sapiens) (UniProt Q9HAZ1); experiment: qHTS Assay for Inhibitors of CDC-like Kinase 4 (ADP-FP Assay) (AID 1795); settings: Transcreener ADP fluorescence polarization; series mostly up to 50 µM;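 also: recombinant human CLK4 phosphorylating RS repeat peptide at 1 µM ATP; nearly all actives have a fitted effect of over 60% in size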
Procedure, shortened: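 Recombinant Clk4 (6.25 nM) phosphorylated 100 uM RS repeat peptide with 1 uM ATP in 25 mM Tris pH 7.5, 10 mM MgCl2, 0.5 mM EGTA, 2.5 mM DTT, 0.01% Triton X-100 for 1 h. ADP was detected by Transcreener ADP2 competitive fluorescence polarization after 30 min at room temperature.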

[11] = molecular target: Ubiquitin carboxyl-terminal hydrolase 1 (Homo sapiens) (UniProt O94782); experiment: Inhibitors of USP1/UAF1: Pilot qHTS (AID 504865); settings: purified USP1/UAF1, Ub-rhodamine cleavage fluorescence; series mostly up to 54.9 µM;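 also: rhodamine fluorescence freed from ubiquitin-rhodamine substrate followed over time; top concentration of the series differs between compounds; nearly all actives have a fitted effect of over 35% in size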
Procedure, shortened: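 USP1/UAF1 complex at 1 nM preincubated 15 min at room temperature with compound, then Ub-Rho substrate added at 150 nM final. Fluorescence (480/540 nm) read kinetically in 50 mM HEPES pH 7.8, 0.5 mM EDTA, 1 mM TCEP, 0.1 mg/ml BSA, 0.01% Tween-20.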

[12] = NCATS anti-infectives library activity on HEK293 viability as a counter-qHTS vs the C. elegans viability qHTS (AID 1745854); settings: HEK293 viability counter-screen; series mostly up to 41.8 µM
Procedure, shortened: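 HEK293 cells, 1500 per well, exposed 24 hr at 37C in 5% CO2 to compounds in a 1:5 titration, up to 41.7 uM final. Viability read as CellTiter-Glo luminescence after 10 min at room temperature.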

[13] = molecular target: Phospholipid hydroperoxide glutathione peroxidase GPX4 (Homo sapiens) (UniProt P36969); experiment: Primary qHTS Assay for Inhibitors of Recombinant Selenoprotein Glutathione Peroxidase 4 (GPX4) (AID 1845192); settings: recombinant GPX4, GR-coupled NADPH fluorescence, 15 min; series mostly up to 50 µM; also: potency is read from the fitted curve at half-maximal effect; nearly all actives have a fitted effect of over 65% in size
Procedure, shortened: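 GR-coupled assay: recombinant GPX4 preincubated 30 min with compound at room temperature; final 200 nM GPX4, 1 mM GSH, 0.5 mM cumene hydroperoxide, 0.5 mM NADPH, 100 nM GR, 0.01% BSA, pH 7.5 Tris. NADPH fluorescence (340/450 nm) read at 0 and 15 min.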

Sequence of Dual specificity protein kinase CLK4 (Homo sapiens) (Q9HAZ1 whole entry, looked up): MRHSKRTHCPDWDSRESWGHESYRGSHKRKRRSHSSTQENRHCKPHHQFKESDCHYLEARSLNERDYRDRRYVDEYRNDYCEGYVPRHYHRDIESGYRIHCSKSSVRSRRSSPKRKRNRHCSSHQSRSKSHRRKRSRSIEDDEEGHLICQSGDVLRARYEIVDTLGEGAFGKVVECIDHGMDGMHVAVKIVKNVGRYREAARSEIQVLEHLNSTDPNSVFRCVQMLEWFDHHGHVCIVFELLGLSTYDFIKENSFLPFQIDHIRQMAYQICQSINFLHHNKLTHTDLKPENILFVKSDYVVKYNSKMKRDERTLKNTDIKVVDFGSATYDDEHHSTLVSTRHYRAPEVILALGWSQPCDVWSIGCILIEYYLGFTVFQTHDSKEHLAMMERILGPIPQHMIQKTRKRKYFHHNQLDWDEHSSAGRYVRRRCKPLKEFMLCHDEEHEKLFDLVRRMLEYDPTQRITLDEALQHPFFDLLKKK
Sequence of Glucocorticoid receptor (Homo sapiens) (P04150 whole entry, looked up, the tested form may be a part): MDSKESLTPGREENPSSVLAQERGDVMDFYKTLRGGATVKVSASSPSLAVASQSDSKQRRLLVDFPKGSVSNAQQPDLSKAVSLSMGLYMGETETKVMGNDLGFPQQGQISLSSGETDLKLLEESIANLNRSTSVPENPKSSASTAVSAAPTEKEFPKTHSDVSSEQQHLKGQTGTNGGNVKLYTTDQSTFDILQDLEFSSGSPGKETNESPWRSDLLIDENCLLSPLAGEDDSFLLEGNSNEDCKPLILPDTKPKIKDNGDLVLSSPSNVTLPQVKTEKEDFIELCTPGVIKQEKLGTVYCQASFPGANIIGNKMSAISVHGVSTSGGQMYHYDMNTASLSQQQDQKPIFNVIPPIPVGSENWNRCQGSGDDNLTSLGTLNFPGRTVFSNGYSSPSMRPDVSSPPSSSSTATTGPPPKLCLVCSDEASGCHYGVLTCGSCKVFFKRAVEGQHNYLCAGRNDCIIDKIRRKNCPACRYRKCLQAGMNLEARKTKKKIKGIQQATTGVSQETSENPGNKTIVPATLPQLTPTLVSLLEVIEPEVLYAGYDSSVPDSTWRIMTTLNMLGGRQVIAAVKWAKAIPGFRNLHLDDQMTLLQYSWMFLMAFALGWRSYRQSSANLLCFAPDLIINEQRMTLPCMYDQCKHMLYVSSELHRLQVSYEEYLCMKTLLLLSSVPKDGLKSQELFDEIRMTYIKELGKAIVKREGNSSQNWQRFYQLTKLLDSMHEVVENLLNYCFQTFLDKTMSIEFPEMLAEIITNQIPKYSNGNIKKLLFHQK
Sequence of Phospholipid hydroperoxide glutathione peroxidase GPX4 (Homo sapiens) (P36969 whole entry, looked up): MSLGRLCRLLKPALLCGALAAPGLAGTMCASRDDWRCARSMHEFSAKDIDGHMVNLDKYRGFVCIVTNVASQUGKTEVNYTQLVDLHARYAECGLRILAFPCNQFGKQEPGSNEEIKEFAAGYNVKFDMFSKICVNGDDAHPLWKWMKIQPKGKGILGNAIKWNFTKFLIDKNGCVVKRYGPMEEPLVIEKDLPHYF
Sequence of Cytochrome P450 1A2 (Homo sapiens) (P05177 whole entry, looked up): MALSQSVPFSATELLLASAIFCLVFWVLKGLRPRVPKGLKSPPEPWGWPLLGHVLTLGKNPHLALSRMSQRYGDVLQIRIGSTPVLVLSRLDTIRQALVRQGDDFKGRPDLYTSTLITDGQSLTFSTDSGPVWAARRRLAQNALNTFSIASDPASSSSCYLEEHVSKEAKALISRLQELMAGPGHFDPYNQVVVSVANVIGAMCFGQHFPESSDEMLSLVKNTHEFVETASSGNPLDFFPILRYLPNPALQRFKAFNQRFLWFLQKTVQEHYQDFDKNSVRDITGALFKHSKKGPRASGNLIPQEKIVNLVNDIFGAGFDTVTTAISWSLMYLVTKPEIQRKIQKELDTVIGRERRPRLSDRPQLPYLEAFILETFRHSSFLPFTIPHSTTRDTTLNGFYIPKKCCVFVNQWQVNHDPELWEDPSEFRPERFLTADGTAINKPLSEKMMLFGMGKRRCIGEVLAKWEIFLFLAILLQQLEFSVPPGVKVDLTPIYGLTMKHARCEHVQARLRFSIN
Sequence of Ubiquitin carboxyl-terminal hydrolase 1 (Homo sapiens) (O94782 whole entry, looked up): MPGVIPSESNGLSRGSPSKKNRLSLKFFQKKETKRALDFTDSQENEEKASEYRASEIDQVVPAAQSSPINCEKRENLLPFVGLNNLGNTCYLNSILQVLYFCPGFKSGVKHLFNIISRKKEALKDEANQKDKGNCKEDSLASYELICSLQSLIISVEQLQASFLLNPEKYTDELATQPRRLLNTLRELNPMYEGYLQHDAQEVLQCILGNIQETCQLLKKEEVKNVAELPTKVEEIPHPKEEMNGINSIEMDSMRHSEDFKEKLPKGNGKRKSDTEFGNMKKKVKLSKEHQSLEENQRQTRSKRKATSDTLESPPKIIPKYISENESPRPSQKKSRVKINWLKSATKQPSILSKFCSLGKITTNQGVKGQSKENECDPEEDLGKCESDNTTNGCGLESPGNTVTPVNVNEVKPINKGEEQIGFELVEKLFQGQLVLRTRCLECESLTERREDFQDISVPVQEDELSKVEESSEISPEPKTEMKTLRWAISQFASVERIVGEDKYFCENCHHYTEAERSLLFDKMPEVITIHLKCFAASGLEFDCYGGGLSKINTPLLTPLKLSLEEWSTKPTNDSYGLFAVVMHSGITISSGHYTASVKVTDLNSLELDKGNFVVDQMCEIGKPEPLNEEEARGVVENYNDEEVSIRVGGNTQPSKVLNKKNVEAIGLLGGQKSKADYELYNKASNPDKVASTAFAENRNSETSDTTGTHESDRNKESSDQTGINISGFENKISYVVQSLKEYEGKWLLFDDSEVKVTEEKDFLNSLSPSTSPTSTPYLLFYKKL
Sequence of Lysosomal acid glucosylceramidase (Homo sapiens) (P04062 whole entry, looked up): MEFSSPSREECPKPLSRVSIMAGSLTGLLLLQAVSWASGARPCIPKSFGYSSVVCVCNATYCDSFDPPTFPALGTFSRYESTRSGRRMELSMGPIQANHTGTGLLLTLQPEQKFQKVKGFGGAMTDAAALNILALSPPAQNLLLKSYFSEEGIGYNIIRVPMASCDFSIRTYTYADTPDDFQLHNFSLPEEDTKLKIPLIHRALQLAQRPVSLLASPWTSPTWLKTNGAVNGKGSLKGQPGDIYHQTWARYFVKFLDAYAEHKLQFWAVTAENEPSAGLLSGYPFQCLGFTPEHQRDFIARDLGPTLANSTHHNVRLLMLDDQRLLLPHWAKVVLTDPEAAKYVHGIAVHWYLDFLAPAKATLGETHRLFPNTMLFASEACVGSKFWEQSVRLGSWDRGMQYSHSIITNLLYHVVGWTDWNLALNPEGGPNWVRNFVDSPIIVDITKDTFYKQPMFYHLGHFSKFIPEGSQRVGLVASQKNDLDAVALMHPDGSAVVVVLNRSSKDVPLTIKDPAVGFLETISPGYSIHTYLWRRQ
Sequence of 3',5'-cyclic-AMP phosphodiesterase 4B (Homo sapiens) (Q07343 whole entry, looked up): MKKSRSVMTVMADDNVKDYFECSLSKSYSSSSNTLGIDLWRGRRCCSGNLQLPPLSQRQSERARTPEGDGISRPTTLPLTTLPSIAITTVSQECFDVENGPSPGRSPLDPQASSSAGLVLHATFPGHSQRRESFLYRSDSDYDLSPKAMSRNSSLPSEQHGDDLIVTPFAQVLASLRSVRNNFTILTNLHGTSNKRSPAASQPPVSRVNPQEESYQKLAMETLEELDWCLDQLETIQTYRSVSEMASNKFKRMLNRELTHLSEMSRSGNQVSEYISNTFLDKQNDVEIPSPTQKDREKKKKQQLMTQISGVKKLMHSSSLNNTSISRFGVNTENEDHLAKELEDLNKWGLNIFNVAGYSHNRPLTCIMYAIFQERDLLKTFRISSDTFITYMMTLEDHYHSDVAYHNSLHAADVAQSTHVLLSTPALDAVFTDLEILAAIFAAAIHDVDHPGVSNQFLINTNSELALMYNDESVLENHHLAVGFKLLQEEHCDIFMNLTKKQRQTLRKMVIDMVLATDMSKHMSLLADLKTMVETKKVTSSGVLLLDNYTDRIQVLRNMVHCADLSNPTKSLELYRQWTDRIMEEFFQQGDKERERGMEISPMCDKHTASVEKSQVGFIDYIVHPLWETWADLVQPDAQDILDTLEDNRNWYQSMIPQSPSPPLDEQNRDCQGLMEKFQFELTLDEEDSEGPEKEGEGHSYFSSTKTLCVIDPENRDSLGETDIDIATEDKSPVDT

| Structure (SMILES) | Potency [1] | activity change, negative = inhibition [2] | Potency [3] | outcome [4] | Potency [5] | Potency [6] | Potency [7] | Potency [8] | Potency [9] | Potency [10] | Potency [11] | Potency [12] | Potency [13] |
| --- | --- | --- | --- | --- | --- | --- | --- | --- | --- | --- | --- | --- | --- |
| CN1CCN(c2ncc3nc(-c4ccccc4)c(=O)n(Cc4cccs4)c3n2)CC1 | > 11.4 µM | 7.66% | 15.8 µM (active) | inactive | > 9.22 µM | > 46 µM | inactive | inactive | inactive | inactive | inactive |  |  |
| C=C[C@@H]1C[C@]1(NC(=O)[C@@H]1C[C@@H]2CN1C(=O)[C@H](C(C)(C)C)NC(=O)O[C@@H]1C[C@H]1CCCCCc1nc3ccc(OC)cc3nc1O2)C(=O)NS(=O)(=O)C1CC1 |  |  |  |  |  |  |  |  |  |  |  | inactive | 5.62 µM (active) |
